# Source: PubChem (National Center for Advancing Translational Sciences (NCATS))
# FLuc counter = firefly luciferase modulation, counter-screen for miR-21 project. Potency, µM (titrated, usually from 57.5 µM), hits mostly inhibitors. 360,000 tested, 6.9% active. purified FLuc, Km substrates, luminescence inhibition. AID 588342. P08659; note: nearly all actives have a fitted effect of over 55% in size
# Target sequence (P08659 whole entry, looked up): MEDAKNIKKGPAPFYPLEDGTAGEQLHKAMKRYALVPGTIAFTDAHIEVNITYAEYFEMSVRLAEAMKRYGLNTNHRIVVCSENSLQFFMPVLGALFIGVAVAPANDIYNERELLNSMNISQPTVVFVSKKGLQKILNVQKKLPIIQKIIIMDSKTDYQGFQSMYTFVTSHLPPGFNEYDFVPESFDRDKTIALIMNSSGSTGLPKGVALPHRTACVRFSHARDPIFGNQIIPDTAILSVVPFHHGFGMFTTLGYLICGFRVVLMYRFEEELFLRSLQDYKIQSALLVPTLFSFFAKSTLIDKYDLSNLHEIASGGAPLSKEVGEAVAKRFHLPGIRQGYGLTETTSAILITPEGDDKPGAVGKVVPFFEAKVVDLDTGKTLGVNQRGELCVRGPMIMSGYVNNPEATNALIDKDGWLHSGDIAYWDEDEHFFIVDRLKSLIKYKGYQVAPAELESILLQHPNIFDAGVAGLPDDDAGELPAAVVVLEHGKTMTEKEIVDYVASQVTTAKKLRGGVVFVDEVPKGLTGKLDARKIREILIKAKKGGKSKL
#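 Purified P. pyralis luciferase, 10 nM final, with Km-level 10 uM D-luciferin and 10 uM ATP in 50 mM Tris acetate pH 7.5, 10 mM Mg acetate, 0.01% Tween-20, 0.05% BSA; 6-point qHTS titration about 60 µM downward; luminescence read.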
# Rab9 prom act = Rab9 promoter activation. Potency, µM (titrated, usually from 9.22 µM), most hits filed as activators. Huh7 Rab9 promoter-luciferase reporter, luminescence, 24 h. 320,000 tested, 2.8% active; note: nearly all actives have a fitted effect of over 60% in size
#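 Measured in stably transfected Huh7 cells bearing a Rab9 promoter–luciferase construct: 24 h compound treatment at 37 °C, followed by luminescence detection.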
# SMN2 splice up = increases expression of the SMN2 splice variant; HEK293 SMN2-luciferase splicing reporter, luminescence, 30-36 h; Potency, µM (titrated, usually from 46.1 µM), actives largely listed as activators; 210,000 tested, 2.8% active; AID 1458; note: nearly all actives have a fitted effect of over 55% in size
#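 HEK293 cells carry an SMN2 […]–luciferase reporter in which exon 7 inclusion puts luciferase in frame. Cells were plated 10-12 h before compound addition, then incubated 30-36 h at 37C. ONE-Glo luminescence was read; sodium butyrate at 4.5 mM final served as control.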
# NPC1 promoter act = NPC1 promoter activation; Huh7 NPC1 promoter luciferase reporter, 24 h; Potency, µM (doses to about 9.22 µM), hits mostly activators; 320,000 tested, 2.4% active; AID 485313; note: nearly all actives have a fitted effect of over 60% in size
#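 Luciferase expression driven by the NPC1 promoter was measured in stably transfected Huh7 cells after a 24 h compound incubation, using a luciferase reagent and a luminescence read.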
# Luc counter = counter-screen: inhibitors of Kinase-Glo firefly luciferase. Q27757. Kinase-Glo luciferase, ATP luminescence, 8 min. Potency, µM (highest dose often 38.3 µM), usual class: inhibitors. 200,000 tested, 0.28% active; note: nearly all actives have a fitted effect of over 60% in size
#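 Substrate mix (final 50 mM imidazole pH 7.2, 50 mM KCl, 7 mM MgCl2, 10 uM ATP, 0.01% Tween 20, 0.05% BSA) plus pin-tool compound, then Kinase-Glo detection mix; 8 min ambient, luminescence read.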
# ELG1 genotoxic = induces genotoxicity in HEK293T cells with luciferase-tagged ELG1; 330,000 tested, 1.3% active; AID 504466; Potency, µM (top dose mostly 46 µM), hits mostly activators; HEK293T ELG1-luciferase reporter, luminescence, 16 h; note: nearly all actives have a fitted effect of over 60% in size
#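 Luminescence read-out: rising ELG1-luciferase signal, reflecting elevated ELG1 protein under genetic stress, flags genotoxic compounds. Cells were treated for 16 hr at 37 °C before ONE-Glo detection.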
# Hits are given with their value; - = inactive; ? = inconclusive; . = not tested or not shown; [ ] = remark or other dose. Rows were chosen to be rich in hits. Some 7.5% of all compounds tested hit in one or more screens of this group. Calls come from the whole dose curve; as a rule, active = well fitted curve in the direction sought with a large enough effect; inconclusive = small, poorly fitted or top-dose-only effect, or another doubt; inactive = no such curve, though single readings can be large; an effect the other way counts as inactive or inconclusive.
SMILES,FLuc counter,Rab9 prom act,SMN2 splice up,NPC1 promoter act,Luc counter,ELG1 genotoxic
C/C(=N\Nc1ccccc1[N+](=O)[O-])c1ccc(N2CCOCC2)cc1,3.4µM,3.2µM,?,2.8µM,-,?
CC(C)(C)c1ccc(NC(=O)c2ccsc2)cc1,1.1µM,0.4µM,.,0.45µM,.,?
CCOC(=O)C1CCN(C(=O)Cn2c(=O)cc(C)c3c(C)nn(C)c32)CC1,-,.,.,.,.,.
CCOc1c(Cl)cc(C(=O)Nc2cccc(C(=O)O)c2)cc1Cl,3.01µM,0.708µM,.,0.562µM,-,?
COc1ccc(NC(=O)Cn2c(=O)n(Cc3ccccc3Cl)c(=O)c3cc(OC)c(OC)cc32)cc1OC,-,.,-,.,.,.
C[C@]12CC[C@@H]3c4ccc(O)cc4CC[C@H]3[C@@H]1CC[C@H]2O,.,.,.,.,-,.
COc1ccc(/C=N/N(c2ccccc2)c2ccccc2)cc1O,?,-,.,-,.,-
NNc1nc(-c2ccccc2Cl)nc2sc3c(c12)CCCC3,0.953µM,?,.,?,-,?
COc1cccc(/C=N/Nc2ncc(C)c(=O)[nH]2)c1OC,-,-,.,-,.,-
Cc1ccccc1NC(=O)COC(=O)C1C2CC3OC(=O)C1C3C2 (stereo not drawn),-,-,.,-,.,-
Cc1cc(C)nc(Sc2nc(Cl)nc(N(c3ccccc3)c3ccccc3)n2)n1,-,-,-,-,-,?
O=C(NNC(=S)NC(=O)c1ccco1)c1ccc(NC(=O)c2ccccc2)cc1,?,-,-,-,-,-
CCn1ccc(C(=O)Nc2ccccc2SC)n1,?,4.5µM,14µM,?,-,?
Cc1ccc(/C=N/Nc2cccc(C(=O)O)c2)s1,0.95µM,0.089µM,0.25µM,0.089µM,-,?
Clc1ccc(N=c2ssnc2Cl)cc1,?,-,-,-,-,-
Cc1ccc(N=Nc2c(N)n[nH]c2N)cc1,15µM,-,.,?,.,?
CCOc1ccc2[nH]c(C(=O)N/N=C/c3cc(OC)c(OC)c(OC)c3)cc2c1,4.8µM,-,.,-,.,-
CCn1c2ccccc2c2nc3ccccc3nc21,?,-,-,?,-,-
O=C(CSc1nnc(SCc2cccc3ccccc23)s1)Nc1ccc(C(=O)O)cc1,8.49µM,-,-,-,-,-
Cn1c(-c2ccc(F)cc2)cnc1SCC(=O)N1CCCCC1,2.7µM,0.5µM,8.9µM,0.56µM,-,2.6µM
O=c1oc2ccccc2cc1-c1ccc(O)cc1,12µM,3.5µM,?,?,-,?
N#C/C(=C\c1ccc(-c2ccc(Cl)c(C(=O)O)c2)o1)c1nc2ccccc2[nH]1,6.01µM,-,-,-,.,.
COc1ccc(CC(=O)Nc2cccc(-c3cn4ccccc4n3)c2)cc1,8.5µM,-,-,-,-,-
O=C(O)c1cc(-c2ccc(O)cc2)nc2ccccc12,?,-,-,-,-,-
COc1ccccc1CNC(=O)CCCN1C(=O)CSc2c1c(C)nn2-c1ccccc1,-,.,.,.,.,.
SMILES,FLuc counter,Rab9 prom act,SMN2 splice up,NPC1 promoter act,Luc counter,ELG1 genotoxic
Cc1cc(C(=O)N/N=C/C=C/c2ccccc2)n[nH]1,?,-,.,-,.,-
CCc1ccc2oc(-c3cc(N)cc(C)c3O)nc2c1,?,?,?,-,-,?
COc1ccc(-c2cc(-c3ccc(OC)cc3)nc(-c3ccc4c(c3)NC(=O)CO4)c2)cc1,-,-,-,-,-,-
S=C(NCCc1ccc(Cl)cc1)NC1CCCCC1,19µM,?,.,4µM,.,-
COc1ccccc1-c1cc(C(=O)NCc2ccc(Cl)cc2)no1,?,-,-,-,-,-
O=C(/C=C(\O)c1ccccc1)C(=O)NNC(=O)c1ccccc1[N+](=O)[O-],-,-,.,-,.,-
O=C(CN1CC(c2ccccc2)CC1=O)OCc1ccccc1F (stereo not drawn),12µM,-,?,-,-,-
COc1cc(C(=O)Nc2nc(N)n(-c3ccccc3)n2)cc(OC)c1OC,-,-,?,-,-,-
Cc1ccc2cc(C=O)c(N3CCOCC3)nc2c1C,?,-,.,-,.,-
COC(=O)N[C@H](c1ccccc1)C(C(C)=O)C(=O)OC (stereo partly drawn),.,.,-,.,-,.
Cc1ccc(C(=O)NC(c2ccccc2)C(Cl)Cl)cc1 (stereo not drawn),21µM,-,-,-,-,-
CC(OC(=O)c1ccc2c(c1)OCCO2)C(=O)c1ccccc1 (stereo not drawn),0.85µM,0.5µM,.,0.71µM,.,?
CC(=O)OCC(CCn1cnc2cnc(N)nc21)COC(C)=O,-,-,-,-,-,.
